These are literature values, as cited in PubChem BioAssay AID977611.

Structures are written as SMILES. The whole screen tested about 3,900 compounds, of which about 3,900 (100%) were called active. Cut-off not given; nearly all actives show Kd up to about 4200 µM. The set was probably picked from earlier hits. Some of the results follow. Where a SMILES comes first, the peptide text is derived from it. Square brackets hold non-standard residues; d marks the D form. Residues, ends and D or L forms follow the SMILES beside them. Peptide text beside a SMILES is read from it. Orn(CH(NH2)2) = NC(N)NCCC[C@H](N)C(=O)O

This series is described as follows: PubChem AID 977611. The conditions noted are these: PDB protein-ligand complexes, literature Kd.

Take `NC1NC(=O)c2c(CCc3ccc(C(=O)N[C@@H](CCC(=O)O)C(=O)O)cc3)c[nH]c2N1` (some centres not stated): the Kd (protein: Folate receptor beta, PDB entry 4kn2) is 0.054 µM (active). With `NC1NC(=O)c2nc(CNc3ccc(C(=O)N[C@@H](CCC(=O)O)C(=O)O)cc3)cnc2N1` (some centres not stated), the Kd was 0.00019 µM (active) (protein: Folate receptor alpha, PDB entry 4lrh) and 0.0027 µM (active) (protein: Folate receptor beta, PDB entry 4kmz). For the molecule `Nc1nc(N)c2nc(CNc3ccc(C(=O)N[C@@H](CCC(=O)O)C(=O)O)cc3)cnc2n1`, where the note is “protein: Folate receptor beta, PDB entry 4kn1”, the equilibrium dissociation constant (Kd) was 0.144 µM (active). Regarding `N[C@H](CNc1nc(-c2ccncc2)nc2sc3c(c12)CCCC3)Cc1ccccc1`, the Kd (protein: PROTEIN KINASE C IOTA TYPE, PDB entry 3zh8) was 0.341 µM (active).

As for `O=C(O)[C@H](O)CO[P+](O)(O)O`, the dissociation constant Kd (protein: human phosphoglycerate kinase, PDB entry 3c39) was 109 µM (active). Turning to `O=C(CO)[C@@H](O)[C@H](O)[C@H](O)CO[P+](O)(O)O`, the Kd (protein: Glucokinase regulatory protein, PDB entry 3w0l) was 0.095 µM (active). Consider `O=C(CO[P+](O)(O)O)NO`, for which the Kd (protein: Fructose-bisphosphate aldolase, PDB entry 4del) was 0.0211 µM (active).

Regarding `O=C(O)CO[P+](O)(O)O`, the Kd reads like this: (protein: TRIOSEPHOSPHATE ISOMERASE (A198V, C202A, C222N mutation), PDB entry 4bi6) 113 µM (active); (protein: TRIOSEPHOSPHATE ISOMERASE (C202A mutation), PDB entry 4bi7) 26.4 µM (active).

With `O=C(O)c1ccc(-c2ccc(C(=S)NCc3ccc(-c4ccnn4-c4ccc(Cl)c(Cl)c4)cc3)c(Cl)c2)o1`, the dissociation constant (Kd) (protein: Replication protein A 70 kDa DNA-binding subunit, PDB entry 4lwc) was 0.19 µM (active). With `COCCO[C@@H]1COCCOC[C@H]1OCCOC`, the dissociation constant (Kd) (protein: METAL-BINDING PROTEIN YODA, PDB entry 4aw8) was 0.022 µM (active).

For `C[C@@H](O)[C@H](NC(=O)[C@@H]1CCCN1C(=O)[C@H](CO[P+](O)(O)O)NC(=O)[C@H](Cc1ccc(O)cc1)NC(=O)[C@H](CO)NC(=O)[C@@H]1CCCN1)C(=O)N[C@@H](CO[P+](O)(O)O)C(=O)N1CCC[C@H]1C=O`, the equilibrium dissociation constant (Kd) (protein: CTD INTERACTING DOMAIN of RNA processing factor SCAF8(R112T), PDB entry 3d9p) was 29 µM (active). `C[C@@H](O)[C@H](NC(=O)[C@@H]1CCCN1C(=O)[C@H](CO[P+](O)(O)O)NC(=O)[C@H](Cc1ccc(O)cc1)NC(=O)[C@H](CO)NC(=O)[C@@H]1CCCN1)C(=O)N[C@@H](CO)C(=O)N1CCC[C@H]1C(=O)N[C@@H](CO)C(=O)O`: under “protein: Rtt103 CTD-interacting domain, PDB entry 2l0i”, the dissociation constant (Kd) is 15 µM (active). With `C[C@@H](O)[C@H](NC(=O)[C@@H]1CCCN1C(=O)[C@H](CO)NC(=O)[C@H](Cc1ccc(O)cc1)NC(=O)[C@H](CO)NC(=O)[C@@H]1CCCN1)C(=O)N[C@@H](CO)C(=O)N1CCC[C@H]1C(=O)N[C@H](C=O)CO` (H-PSYSPTSPS-aldehyde), for the setting “protein: CTD INTERACTING DOMAIN of RNA processing factor SCAF8(N15M/Y17M), PDB entry 3d9o”, the dissociation constant (Kd) is 1000 µM (active). Take `NC(=S)Nc1ccc(C[C@H](CN(CC(=O)O)[C@H]2CCCC[C@@H]2N(CC(=O)O)CC(=O)O)N(CC(=O)O)CC(=O)O)cc1`: the Kd reads like this: (protein: Neutrophil gelatinase-associated lipocalin (mutation), PDB entry 4iaw) 0.000234 µM (active); (protein: Neutrophil gelatinase-associated lipocalin (mutation), PDB entry 4iax) 0.000273 µM (active). Take `N#CCCNc1nonc1-c1nc2ccccc2n1CC(=O)c1ccc(N)cc1`: the Kd (protein: Tubulin, PDB entry 4o2a) is 1.8 µM (active). Turning to `CC(C)[C@H](NC(=O)[C@H](CCCNC(N)N)NC(=O)[C@@H](NC(=O)[C@@H]1CCCN1)[C@@H](C)O)C(=O)N[C@@H](CO)C(=O)N[C@@H](CO[P+](O)(O)O)C(=O)N1CCC[C@H]1C(=O)N[C@H](C(=O)N[C@@H](Cc1ccccc1)C(=O)NCC(=O)N[C@@H](C)C(=O)N[C@H](C(=O)O)[C@@H](C)O)C(C)C`, the Kd (protein: Breast cancer type 1 susceptibility protein, PDB entry 1y98) is 3.7 µM (active). In the case of `CC[C@H](C)[C@H](N)C(=O)N[C@@H](CO)C(=O)N[C@@H](CCCNC(N)N)C(=O)N[C@@H](CO)C(=O)N[C@H](C(=O)N[C@@H](CO[P+](O)(O)O)C(=O)N1CCC[C@H]1C(=O)N[C@H](C(=O)N[C@@H](Cc1ccccc1)C(=O)N[C@@H](CC(N)=O)C(=O)N[C@@H](CCCCN)C(=O)N[C@@H](CCC(N)=O)C(=O)O)[C@@H](C)O)[C@@H](C)O`, the dissociation constant Kd (protein: Breast cancer type 1 susceptibility protein, PDB entry 1t29) is 0.9 µM (active). Regarding `CC(C)C[C@H](NC(=O)[C@@H]1CCCN1C(=O)CNC(=O)[C@H](Cc1ccccc1)NC(=O)[C@@H](N)CC(=O)O)C(=O)N[C@H](C(=O)NCC(=O)N[C@@H](C)C(=O)O)C(C)C` (H-DFGPLVGA-OH), the Kd (protein: ?-adaptin ear domain of GGA3, PDB entry 1p4u) is 5 µM (active). As to `CSCC[C@H](NC(=O)[C@@H]1CCCN1C(=O)[C@H](Cc1ccc(O)cc1)NC(=O)[C@@H](N)Cc1ccccc1)C(=O)N[C@@H](CC(C)C)C(=O)N[C@@H](CCCNC(N)N)C(=O)N[C@@H](Cc1ccc(O)cc1)C(=O)N[C@H](C(=O)N[C@@H](CC(N)=O)C(=O)NCC(=O)N1CCC[C@H]1C(=O)N1CCC[C@H]1C(=O)N1CCC[C@H]1C(=O)N[C@H](C(=O)O)[C@@H](C)O)[C@@H](C)O` (H-FYPML[Orn(CH(NH2)2)]YTNGPPPT-OH), the Kd (protein: SUN domain-containing protein 2, PDB entry 4fi9) is 0.0456 µM (active).
